Screening results deposited in PubChem by The Scripps Research Institute Molecular Screening Center.
Hits are enriched below; roughly 2.2% of the tested compounds scored in any of these assays.
M4 PAM = potentiates acetylcholine response at human M4 receptor; activation, % at 3 µM; P08173; 360,000 compounds, 0.4% hits; CHO-K1 hM4/Gqi5, Fluo-8 calcium fluorescence, ACh EC20; 0% = ACh EC20, 100% = maximal ACh;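 active = activation above its plate's cutoff, the mean activation of sample wells plus 3 SD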
Target sequence (P08173 whole entry, looked up): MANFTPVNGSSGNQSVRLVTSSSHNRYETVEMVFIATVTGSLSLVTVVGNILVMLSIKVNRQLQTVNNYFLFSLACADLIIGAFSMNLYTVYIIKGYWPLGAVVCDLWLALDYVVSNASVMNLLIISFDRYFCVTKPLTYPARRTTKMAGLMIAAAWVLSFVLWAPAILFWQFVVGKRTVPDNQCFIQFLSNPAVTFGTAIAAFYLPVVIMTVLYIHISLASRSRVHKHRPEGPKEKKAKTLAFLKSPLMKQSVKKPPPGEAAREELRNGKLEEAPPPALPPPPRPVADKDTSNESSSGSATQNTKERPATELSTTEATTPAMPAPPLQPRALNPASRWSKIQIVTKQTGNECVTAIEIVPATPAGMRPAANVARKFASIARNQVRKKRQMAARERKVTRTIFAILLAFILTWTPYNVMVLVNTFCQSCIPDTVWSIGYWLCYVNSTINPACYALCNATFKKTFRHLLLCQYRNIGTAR
CHRM1 antagonist = human CHRM1 antagonism. P11229. 360,000 compounds, 1.3% hits. CHO-K1 hM1, Fluo-8 calcium fluorescence, ACh EC80 antagonist. inhibition, % at 3 µM;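 active = percent inhibition above its own plate's cutoff, namely the mean of that plate's compound wells plus 3 SD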;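 also: peak over basal fluorescence ratio during 140 s after agonist addition; 0% = ACh EC80 plus DMSO and 100% = DMSO alone without agonist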
M1 PAM = potentiates human M1 receptor response to acetylcholine | activation, % at 3 µM | CHO-K1 hM1, Fluo-8 calcium fluorescence, ACh EC20; 0% = ACh EC20, 100% = maximal ACh | 360,000 compounds, 0.088% hits | P11229; in the data active = activation above about 19%, passing the limit was not always enough
M1 ag = agonists of human M1 muscarinic receptor; P11229; CHO-K1 hM1, Fluo-8 calcium fluorescence, agonist mode; 0% DMSO, 100% acetylcholine EC100; activation, % at 3 µM; 360,000 compounds, 0.33% hits; AID 588814;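 active = activation above the run's mean compound activation plus 3 SD, cut at about 16% in these data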;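 also: peak over basal fluorescence ratio within a 140 s kinetic read after compound addition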
M4 antag = CHRM4 antagonism in calcium assay | P08173 | CHO-hM4 cells, ACh EC80, Fluo-8 calcium fluorescence | inhibition, % at 3 µM | 360,000 compounds, 0.73% hits | AID 624125;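 active = inhibition above its plate's cutoff, the mean inhibition of sample wells plus 3 SD, cut at about 27% in these data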;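 also: 0% = acetylcholine EC80 with DMSO and 100% = DMSO without agonist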
M4 ag = agonists of human muscarinic M4 receptor (CHRM4); P08173; CHO-K1 hM4/Gqi5, Fluo-8 calcium fluorescence; vehicle 0%, full acetylcholine response 100%; activation, % at 3 µM; 360,000 compounds, 0.14% hits; AID 624127;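 active = activation above the run mean over all test wells plus 3 SD, cut at about 32% in these data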;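 also: peak over basal fluorescence ratio per well then scaled between controls; 0% = DMSO wells and 100% = acetylcholine at EC100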
* hit, by the source's call; nt = no result given.

SMILES | M4 PAM | CHRM1 antagonist | M1 PAM | M1 ag | M4 antag | M4 ag
CCN(CC)c1nc(C=Cc2ccc(N(C)C)cc2)c2nccnc2n1 | -10 | 46* | -15 | 33* | 41* | 29
C(=C\c1ccccc1)/CN1CCN(C(c2ccnc3ccccc23)c2nnnn2-c2ccc3c(c2)OCCO3)CC1 (stereo not given) | -9 | -16 | -9 | -6 | -15 | 6
COc1ccc(NC(C)=O)cc1S(=O)(=O)N1CCN(Cc2cccs2)CC1 | 15 | -10 | 24* | 6 | -20 | 2
CCCCNc1cc(C)nc(NCc2ccccc2)n1 | -6 | 30* | -10 | 3 | 33* | 23
CC(=O)OCC(=O)[C@H]1CC[C@H]2[C@@H]3CCC4=CC(=O)CC[C@]4(C)[C@H]3CC[C@]12C | -17 | 32 | -25 | -6 | 57* | 2
O=[N+]([O-])c1ccc(O)c(/C=N/n2cnnc2)c1 | 5 | -2 | 3 | -1 | 10 | 3
Cc1ccc(NC(=O)c2ccc3ccccc3n2)cc1S(=O)(=O)N(C)C | -2 | -3 | 7 | -6 | 3 | 1
CC(=O)NNC(=O)C(O)(c1ccccc1)c1ccccc1 | -2 | -3 | 3 | -2 | 4 | 0
FC(F)(F)c1cccc(NC(=S)Nc2ccc(Cl)c(Cl)c2)c1 | -1 | 4 | -5 | 7 | 3 | 6
S=C(Nc1ccccc1Cl)NC1CCN(Cc2ccccc2)CC1 | 1 | -4 | 0 | 1 | -1 | 2
NS(=O)(=O)c1ccc(CCNc2nc3c(-c4cccc(F)c4)nnn3c3ccccc23)cc1 | 8 | -8 | 11 | -8 | 2 | 1
COc1ccc2c(c1)-c1c(sn(-c3ccc(OC)c(OC)c3)c1=S)C(C)(C)N2 | -6 | 27* | -17 | -6 | 8 | -2
CC1CCCN(CCC(=O)Nc2ccc3c(c2)CCC3)C1 (stereo not given) | -12 | 33* | -20 | -7 | 1 | 1
Cc1cc(Cl)c(S(=O)(=O)N2CCN(c3ccccn3)CC2)cc1OCC(=O)NC1CCCCC1 | -22 | 26* | -13 | -1 | 15 | 17
Cn1c(CCN2CCN(c3ccccc3)CC2)nc2cc(NC(=O)c3ccco3)ccc21 | -12 | 46* | -19 | -5 | 12 | 1
CCOC(=O)c1ccc(CNCc2ccc(C)cc2)cc1 | -11 | 66* | -24 | -10 | 18 | 1
CC(C)C(=O)N(Cc1ccccc1)S(=O)(=O)c1ccc2c(c1)oc(=O)n2C | 0 | 3 | -2 | -4 | 0 | 2
COc1cc(/C=C(/C#N)C(=O)NC(C)c2ccccc2)cc(OC)c1O (stereo not given) | -4 | 2 | 2 | 5 | 2 | 33*
Cc1nc(N)sc1C(=O)N/N=C/c1ccccc1[N+](=O)[O-] | 22* | 7 | 9 | -4 | -11 | 3
CCN1C/C(=C/c2ccc(N3CCOCC3)cc2)C(=O)/C(=C/c2ccc(N3CCOCC3)cc2)C1 | -13 | 31 | -9 | 23* | 14 | 15
CC[N+]1(C)CC2CCC(C)(C1)C2(C)C (stereo not given) | -4 | 2 | 2 | -3 | 5 | 0
CC(=O)c1c(C)nn(CC(=O)NC2CCCN(Cc3ccc(CC(C)C)cc3)C2)c1C (stereo not given) | -17 | 47* | -24 | -5 | 7 | 3
C[C@H]1CN([C@@H](C)CO)C(=O)Cc2cc(NC(=O)CCC(F)(F)F)ccc2O[C@H]1CN(C)S(=O)(=O)c1ccc(F)cc1 | -17 | 3 | -5 | -13 | 63* | -1
COc1ccc(NS(=O)(=O)c2cccc(C(=O)OCC(=O)Nc3cc(C)on3)c2)cc1 | 8 | 4 | -2 | 2 | 9 | 5
CCOC(=O)N1CCN(C(=O)Nc2cccc(Cl)c2)CC1 | 1 | -16 | 4 | 1 | 5 | 0
SMILES | M4 PAM | CHRM1 antagonist | M1 PAM | M1 ag | M4 antag | M4 ag
CCCCCCCCS(=O)C1CS(=O)(=O)CC1O (stereo not given) | -4 | -10 | 5 | -5 | 5 | 1
CCOC(=O)C1CCCN(c2c(C(=O)c3ccccc3)cnc3ccccc23)C1 (stereo not given) | -4 | 30* | -23 | 38* | 7 | 8
CCOc1ccc(Cc2c(Cl)nc(SC)nc2OC)cc1 | -10 | -7 | 6 | -3 | 14 | -1
Cc1ccc(NS(=O)(=O)c2ccc(C(=O)NCc3ccc(S(N)(=O)=O)cc3)cc2)cc1 | 0 | -13 | 3 | -4 | -8 | 0
O=C(NC1(C(=O)O)CCCC1)c1ccccc1 | 16* | -17 | 14 | -1 | -8 | 1
O=S(=O)(c1ccc(N2CCCCCC2)nc1)N1CCCC1 | -17 | 70* | -33 | -13 | 29* | 0
CCOC(=O)C1=CN(Cc2cccc(-c3ccc(F)cc3)c2)S(=O)(=O)N(C)C1C (stereo not given) | -7 | 9 | -4 | -2 | -4 | 0
CCN1CCCSC1=S | 2 | -12 | 5 | -2 | -6 | 0
S=C(NCc1ccc(Cl)cc1)NC1CCN(Cc2ccccc2)CC1 | -20 | 11 | -10 | -4 | 27* | 45*
Cc1ccccc1NC(=O)CCC(=O)N/N=C/c1cccnc1 | 5 | -3 | 7 | -3 | 1 | 1
CCc1ccc(Nc2nnc(SCC(=O)Nc3sccc3C(N)=O)s2)cc1 | -18 | 18 | -6 | -4 | 9 | 11
CN(C)C(CNC(=O)c1cccc(NS(=O)(=O)c2ccc(Br)cc2)c1)c1ccco1 (stereo not given) | -7 | 70* | -26 | -7 | -4 | 3
O=C(CSCC(=O)N1CCN(c2ccccc2)CC1)Nc1nc(-c2ccc(Cl)s2)cs1 | 4 | 9 | 2 | 2 | -7 | 5
CC(C)N1CCc2c(sc(NC(=S)NC(=O)c3ccccc3)c2C#N)C1 | 1 | -12 | 9 | -8 | 3 | 2
CCOC(=O)/C(C#N)=C1/C=C(C)c2ccccc2N1 | 8 | -9 | 18 | -15 | -11 | -1
CCCc1nc2n[nH]c(N)c2c2c1CCCC2 | 26* | -13 | 6 | -2 | 2 | 2
O=C(CSc1ccc(-c2ccccn2)nn1)NCc1ccccc1 | -10 | 37* | -5 | -4 | 16 | 17
C[C@@H]1CN([C@@H](C)CO)C(=O)c2cc(C#CCN(C)C)cnc2O[C@H]1CN(C)Cc1ccc2c(c1)OCO2 | -6 | 62* | -30 | -11 | -1 | 1
CNS(=O)(=O)c1cccc(C(=O)NCC(c2cccs2)N(C)C)c1 (stereo not given) | -1 | -3 | -2 | -5 | 7 | -1
Cc1ccc(C(C)C)c(OCCN(C)C)c1 | -13 | 57* | -19 | -3 | 13 | 1
OCCCCNCc1ccc(OCc2ccccc2Cl)cc1 | -12 | 44* | -35 | -11 | 13 | 4
COc1ccc(C(=O)OCC(=O)Nc2cccc(S(=O)(=O)N3CCCCCC3)c2)cc1[N+](=O)[O-] | -13 | 54* | -20 | -2 | 21 | 22
